# Source: PubChem BioAssay
# FAS TE block – blocks the thioesterase domain of human fatty acid synthase. P49327. recombinant FAS-TE, OMFH fluorogenic substrate, fluorescence endpoint. inhibition, % at 15 µM. 360,000 tested, 0.67% active;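 active = compounds whose normalised, plate-corrected inhibition of enzyme fluorescence in the single-dose primary screen is 50% or more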
# NR3A LBD binder – NR3A (human) ligand-binding domain modulation. NR3A LBD differential scanning fluorimetry, Tm shift; 0% = protein alone, 100% = glycine-bound protein. Tm shift relative to glycine control, % at 25 µM. 340,000 tested, 2.5% active. AID 1259313;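 active = melting temperature shift of at least 10% of the positive control shift, at one fixed dose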
# ADAM17 inh – ADAM17 inhibition, QFRET primary screen. P78536. recombinant ADAM17, EDANS/DABCYL FRET peptide cleavage. inhibition, % at 6.95 µM. 370,000 tested, 0.83% active;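 active = inhibition above the mean of compounds lying between control limits plus 3 SD, set per campaign, cut at about 8.5% in these data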
# Target sequence (P78536 215-824 limits assumed): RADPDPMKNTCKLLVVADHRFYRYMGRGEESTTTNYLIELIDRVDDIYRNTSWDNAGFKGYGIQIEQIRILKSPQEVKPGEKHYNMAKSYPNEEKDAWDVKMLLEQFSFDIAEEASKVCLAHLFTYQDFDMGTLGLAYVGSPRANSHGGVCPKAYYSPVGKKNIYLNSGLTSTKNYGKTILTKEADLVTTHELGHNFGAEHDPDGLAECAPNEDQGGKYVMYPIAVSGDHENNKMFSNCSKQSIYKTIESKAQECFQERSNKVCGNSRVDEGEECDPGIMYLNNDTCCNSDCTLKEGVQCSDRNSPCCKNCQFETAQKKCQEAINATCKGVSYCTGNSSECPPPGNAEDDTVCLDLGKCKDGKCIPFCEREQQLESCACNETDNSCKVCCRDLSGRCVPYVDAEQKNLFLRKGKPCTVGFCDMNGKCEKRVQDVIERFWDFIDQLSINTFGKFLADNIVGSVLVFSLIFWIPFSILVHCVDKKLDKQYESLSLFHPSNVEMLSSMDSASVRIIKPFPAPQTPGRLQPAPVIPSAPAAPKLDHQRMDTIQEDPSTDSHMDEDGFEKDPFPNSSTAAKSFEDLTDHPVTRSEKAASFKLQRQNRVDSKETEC
# ADAM10 inh – ADAM10 inhibition, QFRET primary screen; 370,000 tested, 0.62% active; AID 720582; O14672; inhibition, % at 7 µM; recombinant ADAM10, EDANS/DABCYL FRET peptide cleavage, 3 h;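 active = inhibition above a per-campaign cutoff equal to the mean of compounds falling between control-based bounds plus 3 SD, cut at about 20% in these data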
# aDG glyco up – increases alpha dystroglycan glycosylation. Pro5-aDG cells, alpha-DG glycosylation AlphaScreen (IIH6); 0% Pro5, 100% B10-LARGE cell signal. activation, % at 10 µM. 360,000 tested, 0.22% active. AID 624168;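 active = activation of at least 8% versus controls, or a plate z-score of at least 8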;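 note: Pro5 are CHO cells carrying HIG-tagged alpha-DG that lacks glycosylation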
# Hits are given with their value; . = inactive; / = no result given. This is a sample that favours compounds with a hit; in the whole collection about 4% have one here.
SMILES,FAS TE block,NR3A LBD binder,ADAM17 inh,ADAM10 inh,aDG glyco up
CCCN1C(=O)/C(=C/c2nc3ccccc3c(=O)[nH]2)c2ccccc21,.,24.6,.,.,.
c1ccc(-c2nc3c4ccccc4ccn3c2CC2CCCCC2)cc1,.,/,.,.,.
CCN(CC)c1ccc(/C=N/NC(=O)c2nnn(-c3nonc3N)c2C(C)C)c(O)c1,.,19,.,.,.
Cc1ccc(C(=O)Nc2ccc(C(=O)N/N=C/c3cccnc3)cc2)cc1,.,10.7,.,.,.
COc1cnc(-c2ccccn2)nc1NC(C)C,.,.,.,.,7.1
CCOCCCNC(=O)C1(O)c2ccccc2NC(=O)N1c1ccc(Cl)cc1 (configuration not stated),.,12.0,.,.,.
COc1ccccc1CNC(=O)C1CCCN(S(=O)(=O)c2ccc3c(c2)CC(C)N3C(C)=O)C1 (configuration not stated),.,.,.,.,.
Cc1ccc(C(=O)Nc2ccc(Nc3ccccc3)cc2)cc1C,.,.,.,.,.
S=C(Nc1ccc(OCc2ccccc2)cc1)Nc1cccc(Cl)c1Cl,.,12,.,.,.
Cc1ccc([N+](=O)[O-])cc1NC(=S)NC(=O)CC(C)(C)C,.,.,.,.,.
NC(=O)c1cccc(NC(=O)Nc2ccc(Cl)cc2)c1,.,24,.,.,.
COc1ccc(Cl)cc1NC(=O)CSc1nc(-c2ccccc2)cc(=O)[nH]1,.,.,.,.,.
COc1ccc(NC(=S)NC(NC(=O)/C=C/c2ccccc2)C(Cl)(Cl)Cl)cc1 (configuration not stated),.,.,.,.,.
Cn1c(N)c(C(=O)COC(=O)C2CCCN2C(=O)c2cccs2)c(=O)n(C)c1=O (configuration not stated),.,.,.,.,.
CCO[C@H]1OC(C(=O)NCc2ccccc2)=C[C@@H](C)[C@@H]1CCCO,.,.,.,.,.
C=CCC[C@@H](Cc1ccc(F)cc1)C(=O)OCCNC(=O)[C@@H](CC=C)CC(=O)N[C@@H](CO)Cc1ccccc1,.,23,.,.,.
CC(C)CN(CCCNC(=O)CN1C(=O)COc2ccc(S(=O)(=O)N3CCCCCC3)cc21)CC(C)C,.,.,.,.,.
CCOCCCn1c(SCC(=O)N(C)C2CCS(=O)(=O)C2)nc2ccccc2c1=O (configuration not stated),.,.,.,.,.
O=c1[nH]nc(-c2ccc(NCCO)c([N+](=O)[O-])c2)c2ccccc12,.,.,.,.,.
COC(=O)C(C(=O)N1CCN(C)CC1)C1CCCCCC1 (configuration not stated),.,13,.,.,.
CCOC(=O)c1c(N)sc(C(=O)N(C)C)c1C,.,11.0,.,.,.
O=C(Nc1ccc(OCc2ccccc2)cc1)c1ccccc1,.,.,.,.,.
Cc1cccc2sc(NC(=O)c3ccc(OCC4CCCO4)cc3)nc12 (configuration not stated),.,.,.,.,.
CCC(C)C1NC(=S)N(C2CCCCC2)C1=O (configuration not stated),.,.,.,.,.
COc1ccc(-c2nc(N/N=C(\C)c3ccc(O)cc3)c3ccccc3n2)cc1,.,12.7,.,.,.
SMILES,FAS TE block,NR3A LBD binder,ADAM17 inh,ADAM10 inh,aDG glyco up
Cc1ccccc1S(=O)(=O)Cc1ccc(C(=O)NCc2ccco2)o1,.,.,.,.,.
CCOC(=O)CN1C(c2ccc(O)cc2)Nc2ccc(Br)cc2C1c1ccccc1 (configuration not stated),.,19,.,.,.
CCOc1ccc(NC(=O)CN(C)CC(=O)Nc2ccccc2SC)cc1OCC,.,18.0,.,.,.
COc1ccc(S(=O)(=O)NCC2CCCN(C(=O)CSC)C2)cc1 (configuration not stated),.,.,.,.,.
C=CCNC(=O)CSc1nnc(-c2ccncc2)n1CCc1ccccc1,.,.,.,.,.
C=CCn1c(Cc2cccs2)nnc1SCC(=O)c1ccc2ccccc2c1,.,15.7,.,.,.
CCCCCCn1c(C(C)O)nc2ccccc21 (configuration not stated),.,.,.,.,.
COC(=O)[C@@]12CCCCN1[C@H](c1ccc(-c3ccc(Cl)c(Cl)c3)c(OC)c1)[C@@H]1C(=O)N(C)C(=O)[C@@H]12,.,.,.,.,.
O=C(Nc1ccc(Cl)cc1)Nc1ccc(Cl)c(Cl)c1,/,16,.,.,/
CC(=O)Nc1ccc(Nc2nc(C(F)(F)F)nc3c2nnn3Cc2ccccc2Cl)cc1,.,13.2,.,.,.
Cc1ccc(S(=O)(=O)N2C[C@H]3C(=O)C[C@@H](c4ccccc4)N(S(=O)(=O)c4ccc(C)cc4)[C@H]3C[C@H]2c2ccccc2)cc1,.,/,.,.,.
CC(C)NC(NC(=O)/C=C/c1ccccc1)C(Cl)(Cl)Cl (configuration not stated),.,.,.,.,.
OC(c1cc(Cl)cc(Cl)c1)c1ncc(-c2ccccc2F)[nH]1 (configuration not stated),.,/,.,.,.
CC(=O)c1ccc(OCC(=O)Nc2ccccc2N2CCCC2)cc1,.,.,.,.,.
COCCNc1nc2c(S(=O)(=O)c3cc(C)ccc3C)nnn2c2ccccc12,.,.,.,.,.
C/C(N)=C(/C#N)C(=O)CSc1nnc(Nc2cccc(C)c2C)s1,.,.,.,.,.
O=C(N/N=C\c1ccc(-c2ccc([N+](=O)[O-])cc2)o1)C1COc2ccccc2O1 (configuration not stated),.,25,.,.,.
O=C(CCn1c(=S)oc2ccccc21)NCCC1=CCCCC1,.,.,.,.,.
O=C(N/N=C/c1cccc(Oc2ccccc2)c1)c1ccc(O)cc1O,.,31.1,.,.,.
N=c1oc2ccccc2cc1C(=O)Nc1cccc(F)c1,.,.,.,.,.
NS(=O)(=O)c1ccc(NC(=S)Nc2ccc(OCc3ccccc3)cc2)cc1,.,12,.,.,.
COc1ccc(C2CC(c3ccccc3)=NN2C(=O)CSc2nnnn2-c2cccc(C)c2)cc1 (configuration not stated),.,.,.,.,.
CCOC(=O)c1cc(-c2ccc(C)cc2)n(CCC(=O)N2CCN(c3ccccn3)CC2)c1C,.,12.6,.,.,.
c1ccc(COc2ccc(Nc3ncnc4nc[nH]c34)cc2)cc1,.,26,.,.,.
Cc1ccc(C)c(Oc2cc(NC(=O)CCCn3nc(C)c([N+](=O)[O-])c3C)cc([N+](=O)[O-])c2)c1,.,16,.,.,.
COc1ccc2cc(C(=O)Nc3ccccc3)sc(=O)c2c1OC,.,21.9,.,.,.
Cc1nc(-c2ccccc2)sc1C(N)=O,.,19,.,.,.
O=C(Nc1nc2ccc(F)cc2s1)c1ccc(N2CCCC2=O)cc1,.,11.4,.,.,.
CCOCC(=O)Nc1ccc(S(=O)(=O)NCCc2ccccc2)cc1,.,11,.,.,.
